Rows were chosen to be rich in hits. Some 0.62% of all compounds tested hit in one or more screens of this group.
WNV NS2B-NS3 inh – blocks West Nile virus NS2B-NS3 protease activity; P06935; WNV NS2B-NS3 protease, fluorogenic substrate Ex360/Em465; stronger effect = lower value; z-score (test concentration not listed); hit rate 0.18% among 65,000; AID 577; in the data active = z-score below about -3
Cdc25B inh – inhibitors of human Cdc25B phosphatase | P30305 | recombinant Cdc25B, OMFP fluorescence Ex485/Em525 | inhibition, %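 (compounds tested at 10 µM final in the well)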 | hit rate 0.1% among 65,000 | AID 368; in the data active = inhibition above about 50%
Target sequence (P30305 whole entry, looked up): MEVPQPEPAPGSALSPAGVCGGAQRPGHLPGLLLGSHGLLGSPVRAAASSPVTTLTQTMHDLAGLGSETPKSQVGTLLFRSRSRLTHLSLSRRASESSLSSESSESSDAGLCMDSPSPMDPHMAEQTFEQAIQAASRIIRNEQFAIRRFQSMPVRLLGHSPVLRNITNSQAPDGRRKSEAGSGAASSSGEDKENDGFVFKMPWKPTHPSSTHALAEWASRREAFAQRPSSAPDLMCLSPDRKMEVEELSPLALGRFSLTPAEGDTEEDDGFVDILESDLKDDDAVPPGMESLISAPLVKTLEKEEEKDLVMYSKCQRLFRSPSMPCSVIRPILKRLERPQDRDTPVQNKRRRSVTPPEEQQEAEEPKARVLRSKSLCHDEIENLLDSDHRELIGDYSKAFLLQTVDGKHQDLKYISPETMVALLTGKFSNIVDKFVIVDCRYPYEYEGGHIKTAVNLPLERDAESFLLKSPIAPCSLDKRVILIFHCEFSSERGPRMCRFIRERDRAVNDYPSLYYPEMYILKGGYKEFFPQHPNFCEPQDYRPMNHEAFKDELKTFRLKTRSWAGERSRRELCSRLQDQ
MMP13 inh – MMP13 (human) collagenase inhibition | AID 570 | P45452 | MMP-13 fTHP FRET cleavage, Mca fluorescence | inhibition, % at 4 µM | hit rate 0.07% among 65,000;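 active = inhibition above the mean of compound-free control plate wells plus 3 SD, cut at about 14% in these data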;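 also: 0% = DMSO wells and 100% = wells with reference MMP-13 inhibitor after basal subtraction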
MKP-1 inh – human dual specificity phosphatase 1 inhibition. P28562. recombinant MKP-1, OMFP hydrolysis fluorescence. inhibition, %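 (compounds tested at a single concentration somewhere between 10 and 100 µM)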. hit rate 0.15% among 65,000. AID 374;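 active = inhibition above about 50%, limit read from the data; inconclusive = inhibition over screen mean plus 3 SD, below that limit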;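 also: 0% = DMSO max control wells and 100% = wells with enzyme stopped by NaOH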
Htt clearance – compounds clearing mutant huntingtin protein | HeLa Exon1htt(103Q)mCFP, aggregate imaging; zero = plate's median compound well | inhibition, % at 1.5 µM | hit rate 0.42% among 47,000;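 active = inhibition of aggregate fluorescence above about 70%, also judged a hit by eye on the cell image, limit read from the data, passing the limit was not always enough; inconclusive = no rule stated for this call; inactive = not judged a hit on image review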;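 also: cells exposed to compound for three days before fixation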
Redox H2O2 0p5DTT – counter-screen for Cdc25B probes: redox cycling H2O2 in 0.5 mM DTT; AID 682; cell-free redox cycling H2O2 generation; hit rate 50% among 30; EC50, µM; shares compounds with Cdc25B inh; in the data active = EC50 below about 30 µM
Redox H2O2 1DTT – redox cycling H2O2 generation, Cdc25B counter-screen; shares compounds with Cdc25B inh; cell-free redox cycling H2O2 generation, 1 mM DTT; EC50, µM; 30 tested, under 10 active; AID 683; in the data active = EC50 below about 50 µM
Redox cycler – redox cycling H2O2 generation, MKP probe counter-screen; shares compounds with MKP-1 inh; DTT, phenol red/HRP; EC50, µM; 60 tested, under 10 active; AID 672; call rule not given here
Active calls of the source: *; ? = inconclusive; / = no result shown; ! = a repeat was not active.

SMILES	WNV NS2B-NS3 inh	Cdc25B inh	MMP13 inh	MKP-1 inh	Htt clearance	Redox cycler	others
Cc1occc1C(=O)NNC(=S)Nc1cccc([N+](=O)[O-])c1	/	/	/	/	10	/
CCN(CC)c1ccc(C2NCC(c3ccc([N+](=O)[O-])cc3)O2)cc1 (stereo not given)	/	/	/	/	-11	/
COC(=O)c1ccc(C(=O)OC)c(NC2=NS(=O)(=O)c3ccccc32)c1	-0.41	1	0	4	75*	/
Cc1nc(C)c(C(=O)C2=C(O)C(=O)N(CCCn3ccnc3)C2c2ccc(Cl)cc2)s1 (stereo not given)	-0.44	-2	0	1	6	/
O=C(OC1CCCCC1)c1ccc2c(c1)C1C=CCC1C(C(=O)O)N2 (stereo not given)	-5.6*	63*	1	52*	/	>50	Redox H2O2 0p5DTT=>50;Redox H2O2 1DTT=>50
Cc1cc(C(F)F)nn1CC(=O)NCc1ccccc1F	/	/	/	/	-28	/
O=C(O)c1ccc2c(c1)N(Cc1ccccc1)C(=O)c1ccccc1S2=O (stereo not given)	-0.41	66*	4	2	/	/
COC(=O)c1ccccc1NC(=O)c1cc(-c2ccc(OC)c(OC)c2)on1	-0.0055	-20	3	-3	71*	/
COc1cccc(N(C(=O)Cn2nnc3ccccc32)C(C(=O)NCc2ccco2)c2cccnc2)c1 (stereo not given)	0.03	4	3	35	/	/
O=C1C=C(NCc2ccc(Cl)c(Cl)c2)CC1	-1.1	-3	-2	70*	/	>50
COc1ccc(C(=O)Nc2ccc(NC(=O)c3cnccn3)cn2)cc1	/	/	/	/	7	/
CC(C)Cn1c(N)c(C(=O)COC(=O)c2cc(-c3ccco3)nc3ccccc23)c(=O)n(C)c1=O	-1.6	41	-2	51*	20	>50
CCOc1ccc(-c2cc3nc(C4CCN(C(=O)OC(C)(C)C)CC4)c(C(=O)O)cn3n2)cc1	-1.2	-3	-42	64*	/	>50
COc1ccc2[nH]c(C(=O)O)c(CCNC(C)=O)c2c1	-4.1*	-8	-86	10	/	/
CCCCn1c(SCC(=O)c2ccc(OC)cc2OC)nc2cc(S(N)(=O)=O)ccc21	-1.1	28	1	54*	13	>50
CCOC(=O)c1ccccc1NC(=O)CSc1ccccc1	/	/	/	/	-3	/
Cc1ccc(C(c2nnnn2Cc2ccccc2)N2CCN(Cc3ccccc3)CC2)cc1 (stereo not given)	/	/	/	/	21	/
N#Cc1c(N2CCCC2)nc(N)c2c(N)nc(N3CCCC3)cc12	-0.25	101*	-260	76*	/	>50	Redox H2O2 0p5DTT=13*;Redox H2O2 1DTT=27*
O=C(CSc1nc(C2CC2)nc2ccccc12)NCc1ccc2c(c1)OCO2	/	/	/	/	60	/
O=C(NC1(O)C(=O)c2ccccc2C1=O)c1ccccc1	-0.94	96*	1	62*	/	>50	Redox H2O2 0p5DTT=29*;Redox H2O2 1DTT=>50
Cc1ccc(NS(=O)(=O)c2cc(C(=O)O)ccc2Cl)cc1	0.44	9	9	29	/	/
N#Cc1c(-c2cccnc2)c2c([nH]c1=S)CCCC2	1.4	-16	-3	0	-152	/
COc1ccc(NS(=O)(=O)c2ccc(OC)c3ccccc23)cn1	-0.21	2	-4	-8	/	/
O=c1[nH]c(Nc2ccccc2)cc2ccccc12	0.31	85*	-33	21	5	/	Redox H2O2 0p5DTT=>50;Redox H2O2 1DTT=>50
COc1ccc(S(=O)(=O)N2CCC(C(=O)Nc3ccccc3C)CC2)c2cccnc12	-0.41	-10	1	5	/	/
SMILES	WNV NS2B-NS3 inh	Cdc25B inh	MMP13 inh	MKP-1 inh	Htt clearance	Redox cycler	others
O=C(O)C1Nc2c(O)cccc2C2C=CCC12 (stereo not given)	-0.32	56*	11	31	/	/	Redox H2O2 0p5DTT=>50;Redox H2O2 1DTT=>50
COC(=O)c1c(NC(=O)c2ccco2)sc(C(=O)N(C)C)c1C	/	/	/	/	6	/
CN(C)CCCN(C(=O)c1cccs1)c1nc(-c2ccccc2)cs1	-0.59	-12	-6	-35	-22	/
Cc1ccc2c(c1)c1c(n2CC(O)Cn2c(C)nc3ccccc32)C(=O)CCC1 (stereo not given)	-1.5	-5	-53	33	/	/
Cc1cc(NC(=O)c2oc3ccccc3c2C)ccc1-n1cnnn1	-5.5*	-5	-2	23	/	/
O=c1c2ccccc2c(C=NC2CCS(=O)(=O)C2)c(O)n1-c1ccccc1 (stereo not given)	-0.06	-9	0	-10	/	/
Cc1ccc(Cn2c(NCCc3ccccc3)nc3c2c(=O)n(C)c(=O)n3C)cc1	0.91	-9	0	2	71*	/
CN(C)CCCN1c2ccccc2CCc2ccc(Cl)cc21	0.16	7	-4	-43	/	/
O=C1Cc2ccccc2C(=O)N1CCc1ccccc1	-0.78	59*	-8	10	4	/	Redox H2O2 0p5DTT=>50;Redox H2O2 1DTT=>50
Cc1nc2c(C(=O)NCc3ccc4c(c3)OCO4)c[nH]n2c(=O)c1Cl	0.69	-8	-2	38	10	/
CCCn1nnc(NC(=O)c2cc(Br)cc(Br)c2OC)n1	0.27	-13	0	50*	30	/
COc1ccc(NC(=O)c2cc(-c3ccc(OC)c(OC)c3)on2)cc1OC	0.41	1	4	4	30	/
CCCOP(=O)(c1ccc(N(C)C)cc1)C(O)c1ccncc1 (stereo not given)	-1.1	13	-2	2	/	/
COC(=O)c1cc(C(=O)OC)cc(N2C(=O)CC(Sc3nc(C)cc(C)n3)C2=O)c1 (stereo not given)	0.56	-5	-3	34	-22	/
CC(C)(C)N1C(=O)Cc2c1nc(N)c1c(N)nc(N3CCCCC3CO)c(C#N)c21 (stereo not given)	0.74	0	-35	53*	-38	>50
CCOC(=O)N1CCC(c2cc(=O)n3[nH]c(-c4ccccc4)cc3n2)CC1	1	-6	-32	13	/	/
Cc1nc2c(C(=O)NCCC3=CCCCC3)c[nH]n2c(=O)c1Cl	0.24	-1	-3	54*	/	>50
COc1ccc2c3c(cccc13)NN=C2C	-4.5*	-5	3	12	-16	/
CC1=C(/C=C/C(C)=C/C=C/C(C)=C/C(=O)O)C(C)(C)CCC1	1.1	-16	2	56*	/	>50
COc1cc(/C=C(/C#N)c2ccc(F)cc2)ccc1OCc1ccc(C(=O)O)o1	1.6	-3	6	62*	/	>50
Cc1ccc(NC(=O)Cn2nnc(C(=O)Nc3ccc(C)c(C)c3)c2N)cc1	-0.6	-5	3	13	83*	/
CCOc1ccc2noc3c2c1C(=O)c1ccccc1-3	0.74	92*	2	65*	/	>50	Redox H2O2 0p5DTT=>50;Redox H2O2 1DTT=>50

Compound activity: PubChem BioAssay, several laboratories
